Counter-ions that a name gives are not always drawn.

The text below walks through data of the supplement of paper PMC7411054.

For one experiment, the system named is WPMY1-ACTB-RAB5A. Nature of the experiment: lowest phenotypically active concentration; higher = less potent. Particulars: treatment time: 24 h. The method, boiled down: (§1)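 Fifteen gene-edited A549, HepG2 and WPMY1 reporter lines (BFP segmentation plus GFP and RFP/FusionRed markers) were treated at 0.3, 1, 3 or 9 µM for 24 h, four wells each, then imaged live. Live-cell features per well were normalised to DMSO control wells. Deviation required ≥3 of 4 wells beyond the 95th percentile of DMSO Euclidean distances, and reproducibility required median replicate Pearson correlation above the 95th percentile of non-replicates. Phenotypic activity needed both criteria.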
As to `O=C(CCCCCCC(=O)Nc1ccc([C@H]2O[C@@H](CSc3nc(-c4ccccc4)c(-c4ccccc4)o3)C[C@@H](c3ccc(CO)cc3)O2)cc1)NO` [Tubacin], the “lowest phenotypically active concentration” value was found to be 9 µM.
Still for that read-out and setting: next, `CC1CNCCN1S(=O)(=O)c1cccc2cnccc12` (configuration not stated) [H-7 dihydrochloride]: 9 µM; `N#Cc1ccc2ncnc(NCCc3ccccc3)c2c1` [Senexin A]: 1 µM.
The same measure, in the same setting: next, `COc1ccccc1C(=O)Nc1cc2c(cc1N1CCCC1)n(C)c(=O)n2C`: 9 µM; `CCc1nc(-c2cccc(C)c2)c(-c2ccnc(NC(=O)c3ccccc3)c2)s1`: 9 µM.
On the same count and under the same terms, next, `Cc1ccc(NC(=O)c2cccc(C(C)(C)C#N)c2)cc1Nc1ccc2ncn(C)c(=O)c2c1`: 3 µM; `O=C1c2c(O)cccc2Cc2cccc(O)c21` [anthralin]: 9 µM; `COc1cc2c(cc1OC)-c1c/c(=N/c3c(C)cc(C)cc3C)n(C)c(=O)n1CC2` [Trequinsin hydrochloride]: 9 µM.
Regarding `O=C(/C=C/c1ccc2ccccc2n1)c1ccncc1`, the “lowest phenotypically active concentration” value worked out at 9 µM.
With `CCC(C)(C)C(=O)O[C@H]1C[C@@H](C)C=C2C=C[C@H](C)[C@H](CC[C@@H]3C[C@@H](O)CC(=O)O3)[C@H]21` [Simvastatin], the “lowest phenotypically active concentration” value is no more than 0.3 µM.
Regarding `Nc1cc(N)c(N)cc1N` [FAK Inhibitor 14], the “lowest phenotypically active concentration” value was found to be 3 µM.
On the same count and under the same terms, the figure for `Cc1ccc(S(=O)(=O)c2ccc([N+](=O)[O-])o2)cc1` is 3 µM; for `Fc1ccccc1Nc1nc2nonc2nc1Nc1ccccc1F` it is 9 µM; for `COc1cc2nccc(Oc3ccc(NC(=O)C4(C(=O)Nc5ccc(F)cc5)CC4)cc3)c2cc1OC` it is 3 µM.
For `COc1ccc(CCc2nc3cc(-c4c(C)noc4C)ccc3n2C[C@H](C)N2CCOCC2)cc1Cl`, the “lowest phenotypically active concentration” value is 9 µM.
Same read-out and setting: the figure for `CCN1/C(=C/C(C)=O)Sc2ccc(O)cc21` is 9 µM; for `O=S(=O)(c1cccc2cnccc12)N1CCNCC1` it is 9 µM; for `CC(C)c1c(C(=O)Nc2ccccc2)c(-c2ccccc2)c(-c2ccc(F)cc2)n1CC[C@@H](O)C[C@@H](O)CC(=O)O` [atorvastatin] it is 1 µM.

For another experiment, the system named is WPMY1-CANX-COX4. The experiment is described as above. Particulars: treatment time: 24 h. The gist of the method: as §1
As to `O=C(CCCCCCC(=O)Nc1ccc([C@H]2O[C@@H](CSc3nc(-c4ccccc4)c(-c4ccccc4)o3)C[C@@H](c3ccc(CO)cc3)O2)cc1)NO` [Tubacin], the “lowest phenotypically active concentration” value stood at 9 µM.
Same read-out and setting: next, `CC1CNCCN1S(=O)(=O)c1cccc2cnccc12` (configuration not stated) [H-7 dihydrochloride]: 9 µM.
Same read-out and setting: next, `N#Cc1ccc2ncnc(NCCc3ccccc3)c2c1` [Senexin A]: 3 µM; `CCC(=O)N1CCOc2c(cc(-c3ccc(OC)c(OC)c3)cc2OC[C@H]2CCCN(C)C2)C1`: 9 µM; `Cc1ccc(NC(=O)c2cccc(C(C)(C)C#N)c2)cc1Nc1ccc2ncn(C)c(=O)c2c1`: 9 µM.
On the same count and under the same terms, the figure for `Cn1cc(-c2cnc3ccc4ccc(CS(=O)(=O)NCc5ccccn5)cc4c(=O)c3c2)cn1` is 3 µM; for `COc1cc2c(cc1OC)-c1c/c(=N/c3c(C)cc(C)cc3C)n(C)c(=O)n1CC2` [Trequinsin hydrochloride] it is 9 µM; for `O=C(Nc1ccncc1)c1cc([N+](=O)[O-])ccc1Cl` it is 9 µM.
With `CCC(C)(C)C(=O)O[C@H]1C[C@@H](C)C=C2C=C[C@H](C)[C@H](CC[C@@H]3C[C@@H](O)CC(=O)O3)[C@H]21` [Simvastatin], the “lowest phenotypically active concentration” value is 1 µM.
Take `Nc1cc(N)c(N)cc1N` [FAK Inhibitor 14]: the “lowest phenotypically active concentration” value was 9 µM.
Still for that read-out and setting: next, `Cc1ccc(S(=O)(=O)c2ccc([N+](=O)[O-])o2)cc1`: 9 µM.
Consider `Fc1ccccc1Nc1nc2nonc2nc1Nc1ccccc1F`, for which the “lowest phenotypically active concentration” value is 9 µM.
Take `O=c1cc(-c2ccccc2)oc2cc(O)cc(O)c12` [Chrysin]: the “lowest phenotypically active concentration” value was 9 µM.
Same read-out and setting: the figure for `CC[C@H](CO)Nc1nc(Nc2cccc(-c3ccccn3)c2)c2ncn(C(C)C)c2n1` [(R)-DRF053 dihydrochloride] is 9 µM; for `O=S(=O)(c1cccc2cnccc12)N1CCNCC1` it is 9 µM.
On to `CC(C)c1c(C(=O)Nc2ccccc2)c(-c2ccccc2)c(-c2ccc(F)cc2)n1CC[C@@H](O)C[C@@H](O)CC(=O)O` [atorvastatin], for which the “lowest phenotypically active concentration” value worked out at 3 µM.

Another experiment deals with WPMY1-GM130-SQSTM1. The experiment is described as above. Particulars: treatment time: 24 h. The gist of the method:
as §1
`O=C(CCCCCCC(=O)Nc1ccc([C@H]2O[C@@H](CSc3nc(-c4ccccc4)c(-c4ccccc4)o3)C[C@@H](c3ccc(CO)cc3)O2)cc1)NO` [Tubacin]: the “lowest phenotypically active concentration” value is 3 µM.
On the same count and under the same terms, next, `CC1CNCCN1S(=O)(=O)c1cccc2cnccc12` (configuration not stated) [H-7 dihydrochloride]: 9 µM; `CC1(CN2CCC(n3c(=O)[nH]c4ccccc43)CC2)OCc2ccccc2-n2cccc21` (configuration not stated): 3 µM; `Nc1ccc(N=Nc2ccccc2)c(N)n1` [phenazopyridine]: 3 µM.
On the same count and under the same terms, next, `CC(C)(C)c1ccc(C(O)CCCN2CCC(C(O)(c3ccccc3)c3ccccc3)CC2)cc1` (configuration not stated) [terfenadine]: 3 µM; `COc1ccccc1C(=O)Nc1cc2c(cc1N1CCCC1)n(C)c(=O)n2C`: 9 µM.
In the case of `Cc1ccc(NC(=O)c2cccc(C(C)(C)C#N)c2)cc1Nc1ccc2ncn(C)c(=O)c2c1`, the “lowest phenotypically active concentration” value was 3 µM.
For `O=C1c2c(O)cccc2Cc2cccc(O)c21` [anthralin], the “lowest phenotypically active concentration” value is 9 µM.
On the same count and under the same terms, the figure for `COc1cc2c(cc1OC)-c1c/c(=N/c3c(C)cc(C)cc3C)n(C)c(=O)n1CC2` [Trequinsin hydrochloride] is 9 µM; for `O=C(Nc1ccncc1)c1cc([N+](=O)[O-])ccc1Cl` it is 9 µM; for `O=C(/C=C/c1ccc2ccccc2n1)c1ccncc1` it is 9 µM.
Still for that read-out and setting: the figure for `CCC(C)(C)C(=O)O[C@H]1C[C@@H](C)C=C2C=C[C@H](C)[C@H](CC[C@@H]3C[C@@H](O)CC(=O)O3)[C@H]21` [Simvastatin] is 1 µM; for `Nc1cc(N)c(N)cc1N` [FAK Inhibitor 14] it is 3 µM; for `Cc1ccc(S(=O)(=O)c2ccc([N+](=O)[O-])o2)cc1` it is 3 µM.
The same measure, in the same setting: next, `Cc1ccc(O)c([C@H](CCN(C(C)C)C(C)C)c2ccccc2)c1` [Tolterodine L-tartrate]: 9 µM; `COc1ccc(CCc2nc3cc(-c4c(C)noc4C)ccc3n2C[C@H](C)N2CCOCC2)cc1Cl`: 9 µM.
In the case of `O=S(=O)(c1cccc2cnccc12)N1CCNCC1`, the “lowest phenotypically active concentration” value was found to be 9 µM.
Still for that read-out and setting: next, `CC(C)c1c(C(=O)Nc2ccccc2)c(-c2ccccc2)c(-c2ccc(F)cc2)n1CC[C@@H](O)C[C@@H](O)CC(=O)O` [atorvastatin]: 3 µM.
